# Sampled rows, rich in hits. Any-hit rate of the full collection: about 19%.
# HT1080 IDH1KD tx = toxicity to HT-1080 IDH1 knockdown cells (counter line); HT-1080 IDH1 knockdown viability, ATP luminescence, 48 h; Potency, µM (series often up to 46.1 µM), most hits filed as cytotoxic; hit rate 2% among 360,000; AID 686971
#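 IDH1KD HT-1080 cells, 750/well, RPMI + 5% FBS; compound pinned after 2 h settling; 48 h, 37 °C; CellTiter-Glo luminescence; % activity normalised to DMSO and no-cell wells; curves fitted, classed by r2 and efficacy.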
# ELG1 repair inh = inhibitors of ELG1-dependent DNA repair in HEK293T cells; HEK293T ELG1-luciferase reporter, luminescence, 16 h; DNA damage induced by 5-fluorouridine; Potency, µM (series often up to 46.1 µM), usual class: inhibitors; hit rate 2.3% among 330,000; further: nearly all actives have a fitted effect of over 55% in size
#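 Luminescence from the luciferase reporter, measured 30 min after ONE-Glo reagent at room temperature, was the read-out. Beforehand, 2,000 cells per well were exposed for 16 hr at 37 °C to 5-fluorouridine together with compound or vehicle.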
# HT1080NT lethal = kills 2HG-producing HT-1080-NT fibrosarcoma cells; hit rate 1.6% among 360,000; HT-1080-NT fibrosarcoma viability, CellTiter-Glo ATP luminescence, 48 h; Potency, µM (top dose mostly 46.1 µM), actives largely listed as cytotoxic;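 further: NT is the 2HG producing partner of a matched IDH1 knockdown line; nearly all actives have a fitted effect of over 55% in size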
#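 Compounds were tested in concentration-response format on HT-1080-NT cells for 48 hours at 37 degrees C. Cell viability came from CellTiter-Glo luminescence; curves were classified by r2, response magnitude and activity.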
# IL1B secr inh = inflammasome signaling inhibition, IL-1 beta readout | THP-1 LPS/ATP IL-1B secretion, AlphaLISA, 16 h; stronger effect = lower value | activity change, % at 57.5 µM | hit rate 4.7% among 360,000 | AID 743279; in the data active means activity change below about -50%; inconclusive means mostly about -30% to -49%
#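 THP-1 cells pretreated 1 hr with compounds (up to 57.5 uM final), then stimulated with LPS (250 ng/mL final) plus ATP (1.25 mM final); secreted IL-1B measured by AlphaLISA after 16 hr, decreased signal indicating inhibition.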
# DT40 TDP1 no CPT = qHTS for Inhibitors of human tyrosyl-DNA phosphodiesterase 1 (TDP1): qHTS in cells in absence of CPT. DT40 Tdp1-/- hTDP1 cells, no CPT, ATP luminescence, 48 h. Potency, µM (doses to about 46.2 µM), usual class: inhibitors. hit rate 15% among 420,000. AID 686978, 2013; further: nearly all actives have a fitted effect of over 55% in size
#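 Stably hTDP1-transfected Tdp1-null chicken DT40 cells were treated with library compounds minus camptothecin and grown for at least 48 hr at 37 °C, after which cellular ATP was quantified by luminescence.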
# TDP1 cell CPT = DT40-hTDP1 cell growth loss with CPT. chicken DT40 Tdp1-/-;hTDP1 cells + 20 nM CPT, ATP luminescence, 48 h. Potency, µM (highest dose often 46.2 µM), usual class: inhibitors. hit rate 12% among 420,000. AID 686979; further: nearly all actives have a fitted effect of over 55% in size
#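 Chicken DT40 Tdp1-/- cells stably complemented with human TDP1 were seeded at 400 cells/well in medium containing 20 nM camptothecin, exposed to pin-transferred compounds, and grown at 37 °C for at least 48 hr. Viability was read as ATP luminescence.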
# Hits are given with their value; - = inactive; ? = inconclusive; . = not tested or not shown; ! = not active in a repeat; [ ] = another dose, or the depositor's remark. Unless noted, the call rests on the fitted dose curve; in most records, active means well fitted curve in the direction sought with a large enough effect; inconclusive means small, poorly fitted or top-dose-only effect, or another doubt; inactive means no such curve, though single readings can be large; an effect the other way counts as inactive or inconclusive.
SMILES,HT1080 IDH1KD tx,ELG1 repair inh,HT1080NT lethal,IL1B secr inh,DT40 TDP1 no CPT,TDP1 cell CPT
COc1ccc(CCN2CCC(CNC(=O)c3cnn(-c4cccc(Cl)c4)c3C3CCN(C(=O)OC(C)(C)C)CC3)CC2)cc1,.,.,.,.,8.2µM,8.2µM
O=C(Nc1ccc(Cl)cc1)N1CCC(c2nc(-c3ccccc3Cl)no2)CC1,?,13µM,?,-,18.4µM,23.1µM
CC(=O)N1CC=CC1(C)C(=O)NCc1cc(F)cc(C(F)(F)F)c1 (stereo unspecified),-,-,-,-,-,-
C#CCN[C@@H]1CCc2ccccc21,.,.,.,.,-,-
CC1CCC/C=C/C(=O)c2c(O)cc(O)cc2CC(=O)O1 (stereo unspecified),20.6µM,8.2µM,18.4µM,-115.0,4.11µM,4.61µM
COC(=O)c1ccc(NC(=O)c2cc(-c3ccncc3)nc3ccccc23)cc1,?,-,?,-,?,?
COc1ccccc1Oc1nc(C)c(C(C)=O)cc1C#N,-,?,-,-,-,-
O=C(Nc1cccc(S(=O)(=O)NC2=NCCC2)c1)c1c(F)cccc1Cl,-,-,-,-,?,?
COC(=O)CSc1nnc(COc2cccc3ccccc23)o1,-,-,-,-,-,-
COc1ccc(-c2noc(CC(=O)Nc3ccc(F)cc3F)n2)cc1,.,.,.,.,-,-
CC(C)c1cc(CN2C(C)COCC2C)cc(C(C)C)c1O (stereo unspecified),-,.,-,-,?,21µM
CCOc1ccc(NC(=O)CSc2ncc3c(n2)-c2ccccc2N(Cc2ccccc2C)S3(=O)=O)cc1,.,.,.,.,-,-
Cc1sc(NC(=O)c2ccco2)c(C(c2cccnc2)N2CCN(C)CC2)c1C (stereo unspecified),-,-,-,-,11.6µM,20.6µM
Cc1c2cnn(CC(=O)N3CCN(c4ccccc4)CC3)c(=O)c2c(C)n1Cc1ccccc1Cl,.,.,.,.,-,?
c1cn(CCCNC2CCCCCCC2)cn1,-,.,-,-,-,-
O=C(NCC1CCCO1)c1cc(-c2ccccc2)on1 (stereo unspecified),?,?,-,-80,?,?
Cc1cc(-n2cnnn2)cc(C)c1S(=O)(=O)NCCOc1ccccc1,-,-,-,-,-,-
O=C(CCc1cccc(Cl)c1)N1CCCC(Nc2ccccc2)C1 (stereo unspecified),-,-,-,-,?,?
CCn1c(=O)cc(SCC(=O)N2CCN(c3ccccc3F)CC2)c2ccccc21,-,-,-,-,26µM!,?
CC(C)NC(=O)c1ccc(Cn2c(SCc3ccc(F)cc3)nc3cccnc32)cc1,.,.,.,.,-,-
CCc1ccc(N/C(N)=N/c2nc(CSc3ccccn3)cc(=O)[nH]2)cc1,-,23.1µM,-,-,16.4µM,14.6µM
Cc1ccc(C2/C=C\CC(NC(=O)OCC3c4ccccc4-c4ccccc43)CC(=O)N2Cc2ccccc2)cc1 (stereo unspecified),-,-,-,?,16µM,?
O=C1/C(=C/c2ccncc2)SC(=S)N1Cc1ccccc1,18.4µM,-,23.1µM,-81.7,16.4µM,?
COc1ccc(Nc2nc(-c3ccccc3)nc3ccccc23)c(OC)c1,-,?,-,-,21µM,?
O=C(N/N=C/c1ccc2c(c1)OCO2)c1cccc(NC(=O)c2ccccc2Cl)c1,8.2µM,?,11.6µM,-,8.2µM,8.2µM
SMILES,HT1080 IDH1KD tx,ELG1 repair inh,HT1080NT lethal,IL1B secr inh,DT40 TDP1 no CPT,TDP1 cell CPT
CC(C)N(C(=O)COC(=O)CCC(=O)c1cccs1)c1ccccc1,-,-,-,-,-,-
COc1ccc(Nc2nc3ccccc3nc2NS(=O)(=O)c2cccs2)cc1,-,-,-,-,?,?
CC1=C(C(=O)Nc2ccc(C)cc2C)C(c2ccc(Br)cc2)n2ncc(C(=O)Nc3cccc(C)c3)c2N1 (stereo unspecified),.,.,.,.,?,-
CC1Nc2ncnc(N3CCN(c4ccccc4)CC3)c2N(Cc2ccc(Cl)cc2)C1=O (stereo unspecified),-,?,-,?,18µM,?
Nc1nc(=S)c2snnc2[nH]1,.,.,.,.,16µM,11µM
Cc1ccc2nc(NC(=O)c3ccccn3)sc2c1,2.3µM,?,15µM,-102,6.5µM,4.6µM
c1cncc(-c2cncnc2NC2CCNCC2)c1,.,.,.,.,-,16.4µM
Cc1cc(NC(=O)CSc2nc(C(C)C)nc3c2c(=O)n(C)c(=O)n3C)no1,-,-,-,-,16µM,16µM
Cc1ccc2nsnc2c1NC(=O)c1ccc(-c2cc(Cl)ccc2Cl)o1,-,?,16µM,-,?,?
N[C@@H](Cc1ccc(O)c(O)c1)C(=O)O,-,.,-,-107,-,-
CCOC(=O)c1ccccc1NC(=O)Cn1c(=O)n(CCCC(=O)NCc2ccc3c(c2)OCO3)c(=O)c2ccccc21,.,.,.,.,-,-
CC1(C(=O)NC2CCc3ccccc32)CCN1CCc1ccccc1 (stereo unspecified),-,.,-,-,18µM,16µM
OCCOc1ccc(CN2CCN(CCCc3ccccc3)C(CCO)C2)cc1 (stereo unspecified),-,-,-,-,-,-
CSc1ncc(Cl)c(C(=O)Nc2nc3ccc(F)cc3s2)n1,.,.,.,.,-,-
O=C(COC(=O)c1ccccc1O)Nc1ccc(N2CCOCC2)cc1,-,-,-[9.24 µM],?,-,-
COc1ccc(OC)c(-c2cc(Cl)c3c(c2)CC(CNC(=O)c2cnn4cccnc24)O3)c1 (stereo unspecified),.,.,.,.,-,-[9.04 µM]
Nc1cc(N)cc(-c2nc3ccccc3[nH]2)c1,-,-,-,-,18.4µM,10.3µM
Clc1cccc(-c2nc(NCc3cccnc3)c3ccccc3n2)c1,?,7.31µM,?,-58.4,-,-
O=C1NC2(CCCC2)N=C1c1ccc(Cl)cc1,-,?,-,-,-,-
O=C(CSc1nc2ccccc2c(=O)n1Cc1ccco1)N1CCN(c2ccccc2)CC1,-,?,-,-,26µM,?
O=C(Nc1nc2c(F)cc(F)cc2s1)c1ccc(S(=O)(=O)N2CCc3ccccc32)cc1,.,.,.,.,?,26µM
Cc1cc(Cl)cc(C)c1OCCOCCNCc1ccccc1,-,-,?,?,?,23.1µM
Cc1ccc(CNC(=O)CCC2CCCN(Cc3c(C)nn(C(C)C)c3C)C2)o1 (stereo unspecified),-,-,-,-,-,-
Cc1cccc(Oc2sc(C(=O)c3ccccc3)c(N)c2C#N)c1C,-,?,-,-62,?,-
CC(=O)c1cccc(NC(=O)/C=C/c2ccc(S(=O)(=O)N3CCOCC3)cc2)c1,-,23.1µM,-,-,18.4µM,?
COC(=O)c1[nH]c2c(c1C)C(=O)CC(c1ccc(OC)cc1)C2 (stereo unspecified),-,-,-,-,?,-
CCCCCCCCCCCCCCCC(=O)C(F)(F)F,.,.,.,.,-,-

# Screens from PubChem.
